The source made the active and inactive calls.
Columns and labels:
[1] = small molecules captured by biotinylated probe aFSTL3 – biochemical, small-molecule microarray, fluorescence 635/667, stem cell growth factor project, primary screen (AID 1064); settings: higher = more signal;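 note: measures binding of the biotinylated anti-FSTL3 antibody to printed compounds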
[2] = binders from COS7 lysate, DM2A8 probe, primary screen, torsin A project, cell lysate, small-molecule microarray, fluorescence 635/667 (AID 1065); settings: higher = more signal, COS7 lysate expressing mutant human TOR1A
[3] = small molecules captured by biotinylated probe aFGF2 – biochemical, small-molecule microarray, fluorescence 635/667, stem cell growth factor project, primary screen (AID 1067); settings: higher = more signal;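 note: measures binding of biotinylated aFGF2 protein to printed compounds on slides; z-score merges feature fluorescence and signal-to-noise across triplicate slides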
[4] = small molecules captured by biotinylated probe aFGF10 – biochemical, small-molecule microarray, fluorescence 635/667, stem cell growth factor project, primary screen (AID 1071); settings: higher = more signal;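 note: score merges 667 nm spot intensity and signal to noise from triplicate slides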
[5] = molecular target: Neurogenic locus notch homolog protein 2 (Homo sapiens) (UniProt Q04721); experiment: small molecules binding Notch2 protein – biochemical, small-molecule microarray, 635 nm fluorescence, stem cell growth factors, primary screen (AID 1073); settings: higher = more signal
[6] = molecular target: Pro-neuregulin-1, membrane-bound isoform (Homo sapiens) (UniProt Q02297); experiment: small molecules binding neuregulin-1 protein – biochemical, small-molecule microarray, fluorescence 635/667, psychiatric disease protein project, primary screen (AID 1075); settings: NRG1 binding, 635 nm fluorescence, higher = more signal;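 note: score combines 667 nm spot fluorescence with signal to noise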
[7] = system: Neuregulin-1 EGF-like domain; experiment: small molecules binding NRG1 EGF domain – biochemical, small-molecule microarray, 635 nm fluorescence, primary screen (AID 1081); settings: higher = more signal;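 note: binding of the protein to compounds printed on small-molecule microarray slides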
[8] = FRG1 expression reporter modulators in myotubes – cell-based, C2C12 myotubes, firefly/Renilla luciferase, luminescence, FRG1 inhibition for FSHD, primary screen (AID 1084); settings: FRG1 promoter luciferase, higher = more signal, called active from +8 up or from −8 down
[9] = small molecules captured by biotinylated probe aFST – biochemical, small-molecule microarray, fluorescence 635/667, stem cell growth factor project, primary screen (AID 1086); settings: higher = more signal;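 note: score merges 667 nm fluorescence with signal-to-noise of each printed compound spot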
[10] = binders of probe aHhip on microarray, primary screen, stem cell growth factor project, biochemical, small-molecule microarray, fluorescence 635/667 (AID 1087); settings: higher = more signal;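 note: score merges spot fluorescence at 667nm with spot signal to noise ratio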

Chain of Neurogenic locus notch homolog protein 2 (Homo sapiens) (Q04721 whole entry, looked up, canonical isoform): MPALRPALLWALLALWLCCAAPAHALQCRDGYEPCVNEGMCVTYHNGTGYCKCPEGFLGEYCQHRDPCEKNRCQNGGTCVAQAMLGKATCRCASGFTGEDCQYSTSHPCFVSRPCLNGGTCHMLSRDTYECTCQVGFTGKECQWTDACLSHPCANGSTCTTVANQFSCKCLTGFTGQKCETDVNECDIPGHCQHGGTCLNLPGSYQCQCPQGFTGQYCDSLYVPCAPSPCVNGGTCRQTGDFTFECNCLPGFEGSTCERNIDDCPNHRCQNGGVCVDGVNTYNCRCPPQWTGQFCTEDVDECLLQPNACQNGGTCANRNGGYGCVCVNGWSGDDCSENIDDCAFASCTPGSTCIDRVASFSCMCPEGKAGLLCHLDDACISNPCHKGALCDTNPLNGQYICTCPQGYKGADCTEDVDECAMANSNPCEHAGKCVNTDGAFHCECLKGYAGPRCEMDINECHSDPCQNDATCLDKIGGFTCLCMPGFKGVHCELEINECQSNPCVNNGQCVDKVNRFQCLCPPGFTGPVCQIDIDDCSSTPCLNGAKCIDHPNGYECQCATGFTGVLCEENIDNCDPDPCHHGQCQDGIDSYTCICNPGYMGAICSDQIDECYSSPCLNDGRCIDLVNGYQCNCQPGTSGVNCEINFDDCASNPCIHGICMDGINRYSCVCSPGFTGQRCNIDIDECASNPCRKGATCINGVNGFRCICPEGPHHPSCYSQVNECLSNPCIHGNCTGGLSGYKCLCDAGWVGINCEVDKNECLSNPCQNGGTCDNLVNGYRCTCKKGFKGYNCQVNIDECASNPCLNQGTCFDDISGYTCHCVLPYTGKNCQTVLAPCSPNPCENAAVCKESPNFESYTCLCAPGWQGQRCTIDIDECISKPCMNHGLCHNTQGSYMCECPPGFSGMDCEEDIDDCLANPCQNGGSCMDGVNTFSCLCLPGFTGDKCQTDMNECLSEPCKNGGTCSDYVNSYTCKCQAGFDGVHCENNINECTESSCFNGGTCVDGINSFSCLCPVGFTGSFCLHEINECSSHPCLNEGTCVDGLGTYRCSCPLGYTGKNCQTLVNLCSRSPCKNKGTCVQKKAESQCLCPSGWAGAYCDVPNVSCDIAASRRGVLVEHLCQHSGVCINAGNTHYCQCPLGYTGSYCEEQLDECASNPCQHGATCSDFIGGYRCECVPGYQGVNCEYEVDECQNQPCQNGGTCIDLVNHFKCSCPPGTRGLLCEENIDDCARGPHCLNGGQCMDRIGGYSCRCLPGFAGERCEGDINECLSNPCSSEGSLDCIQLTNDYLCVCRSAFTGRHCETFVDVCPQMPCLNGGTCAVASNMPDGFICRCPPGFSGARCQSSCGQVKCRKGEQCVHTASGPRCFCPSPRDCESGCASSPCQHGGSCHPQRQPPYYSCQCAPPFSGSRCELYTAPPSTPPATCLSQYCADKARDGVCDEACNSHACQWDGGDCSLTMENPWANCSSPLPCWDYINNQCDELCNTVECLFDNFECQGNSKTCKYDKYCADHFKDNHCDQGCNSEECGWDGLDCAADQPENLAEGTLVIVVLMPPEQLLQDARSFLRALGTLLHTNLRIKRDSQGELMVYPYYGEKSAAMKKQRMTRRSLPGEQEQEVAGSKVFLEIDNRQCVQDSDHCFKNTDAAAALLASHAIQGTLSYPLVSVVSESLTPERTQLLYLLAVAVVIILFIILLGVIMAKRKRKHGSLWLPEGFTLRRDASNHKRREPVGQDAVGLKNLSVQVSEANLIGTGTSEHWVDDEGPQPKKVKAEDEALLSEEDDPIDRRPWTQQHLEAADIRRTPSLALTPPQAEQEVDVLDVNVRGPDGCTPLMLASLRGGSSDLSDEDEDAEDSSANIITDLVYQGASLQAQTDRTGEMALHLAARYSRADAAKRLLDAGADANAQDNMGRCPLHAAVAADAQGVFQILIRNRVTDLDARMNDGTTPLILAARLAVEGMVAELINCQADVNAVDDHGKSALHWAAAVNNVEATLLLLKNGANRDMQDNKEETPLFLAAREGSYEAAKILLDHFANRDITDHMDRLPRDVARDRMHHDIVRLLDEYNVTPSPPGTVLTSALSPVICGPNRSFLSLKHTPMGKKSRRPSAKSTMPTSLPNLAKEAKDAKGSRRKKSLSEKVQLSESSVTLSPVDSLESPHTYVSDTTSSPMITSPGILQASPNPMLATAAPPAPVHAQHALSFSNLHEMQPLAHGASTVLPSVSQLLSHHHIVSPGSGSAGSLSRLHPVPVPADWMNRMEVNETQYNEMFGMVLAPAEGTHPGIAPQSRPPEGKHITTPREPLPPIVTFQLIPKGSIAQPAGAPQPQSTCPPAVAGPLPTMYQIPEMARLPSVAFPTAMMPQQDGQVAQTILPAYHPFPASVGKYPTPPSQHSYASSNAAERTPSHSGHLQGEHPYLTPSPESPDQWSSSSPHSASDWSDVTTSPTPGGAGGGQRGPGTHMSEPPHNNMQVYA
Chain of Pro-neuregulin-1, membrane-bound isoform (Homo sapiens) (Q02297 whole entry, looked up, the tested form may be a part, canonical isoform): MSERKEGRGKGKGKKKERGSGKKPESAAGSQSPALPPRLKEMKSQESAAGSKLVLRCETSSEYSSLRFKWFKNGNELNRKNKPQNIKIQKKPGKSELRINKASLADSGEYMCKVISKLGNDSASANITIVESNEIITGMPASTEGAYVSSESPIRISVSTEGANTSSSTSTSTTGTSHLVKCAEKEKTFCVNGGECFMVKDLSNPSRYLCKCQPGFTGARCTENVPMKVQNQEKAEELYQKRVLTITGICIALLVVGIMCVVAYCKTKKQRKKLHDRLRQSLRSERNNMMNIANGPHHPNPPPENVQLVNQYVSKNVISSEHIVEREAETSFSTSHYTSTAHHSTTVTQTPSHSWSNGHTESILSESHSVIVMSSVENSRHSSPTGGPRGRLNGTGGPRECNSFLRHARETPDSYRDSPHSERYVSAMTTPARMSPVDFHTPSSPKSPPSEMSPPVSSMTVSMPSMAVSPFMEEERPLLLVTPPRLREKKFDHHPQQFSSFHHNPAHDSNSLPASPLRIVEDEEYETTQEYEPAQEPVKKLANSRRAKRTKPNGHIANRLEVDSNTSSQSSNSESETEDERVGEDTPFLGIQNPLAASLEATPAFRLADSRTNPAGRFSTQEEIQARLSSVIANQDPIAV

| SMILES | composite z-score [1] | composite z-score [2] | composite z-score [3] | composite z-score [4] | composite z-score [5] | composite z-score [6] | composite z-score [7] | z-score [8] | composite z-score [9] | composite z-score [10] |
| --- | --- | --- | --- | --- | --- | --- | --- | --- | --- | --- |
| CCOC(=O)C[C@H]1[C@H](OC(=O)c2ccccc2-c2ccccc2)[C@@H](NC(=O)c2ccc3ccccc3c2)c2cc(OCCCO)ccc2N1C(=O)c1ccccc1 | -0.421 | 0.483 | -0.0277 | 1.03 | 0.299 | 0.12 | 0.965 | -0.201 (inactive) | 0.0603 | 0.0373 |
| CC1=C2[C@@H](CCc3ccccc3)OB(O)C[C@@H]2[C@@H]2C(=O)N(Cc3ccccc3)C(=O)[C@@H]2C1 | -0.575 | -0.0096 | -0.155 | 0.0928 | 0.529 | 0.0808 | 1.02 | -0.0949 (inactive) | 0.0584 | -0.0618 |
| CCCCC(O)C1C=CC2C(=O)N(C)C(=O)C2N1N(c1ccccc1)c1ccccc1 (stereo not given) | 0.555 | 1.3 | 0.0748 | 0.0636 | 1.14 | 1.25 | 0.999 | 0.667 (inactive) | 0.701 | 0.0497 |
| CCOC(=O)[C@@H]1CCCCN1C(=O)C(=O)OC | 0.0188 | 0.188 | -0.0593 | 0.453 | 0.0842 | -0.0734 | 0.33 | 0.148 (inactive) | 0.115 | -0.342 |
| O=C1C2C=CC(C(O)c3cccc(O)c3)N(Nc3ccc([N+](=O)[O-])cc3)C2C(=O)N1c1ccccc1 (stereo not given) | -0.171 | 0.325 | -0.0133 | 0.765 | 0.719 | 0.0076 | 0.63 | 0.125 (inactive) | 0.441 | -0.136 |
| CN(C)C(=O)[C@@]1(Cc2ccccc2)N=C(c2ccc(OCCCO)cc2)O[C@H]1c1ccccc1 | 0.558 | 0.459 | 0.133 | 1.24 | 1.5 | 1.18 | 1.29 | -1.57 (inactive) | 0.889 | 0.28 |
| COC(=O)c1c(CC[C@@H](CO)NC(=O)N[C@@H](C)Cn2cc(-c3ccccn3)nn2)oc(C(C)=O)c1C(=O)OC | -0.291 | 0.334 | -0.076 | 0.384 | -0.127 | 1.66 | 1.29 | 0.224 (inactive) | -0.205 | -0.0237 |
| NC(=O)[C@H]1[C@@H]2C(=O)O[C@@H](c3ccccc3)[C@@H](c3ccccc3)N2[C@@H](c2ccc(OCCO)cc2)[C@]12C(=O)Nc1ccc(C#CCCO)cc12 | 0.127 | 0.685 | -0.0524 | 0.715 | 0.874 | 0.874 | 1.02 | 1.7 (inactive) | 0.232 | -0.275 |
| CC(C)NC(=O)[C@@]1(c2ccc([N+](=O)[O-])cc2)CC(=O)N(C2CCCCC2)[C@@H]1c1ccc(CO)cc1 | -0.903 | 1.08 | 0.0584 | 0.817 | 0.261 | 1.69 | 1.35 | -0.629 (inactive) | -0.114 | -0.172 |
| O=C(NCCN1CCOCC1)[C@@H]1c2ccccc2C(=O)N(Cc2ccccc2Cl)[C@H]1c1ccc(CO)cc1 | -0.138 | -0.483 | -0.15 | -0.758 | -0.922 | 0.923 | 1.32 | -2.41 (inactive) | 0.263 | -0.391 |
| C[N+](C)(C)CCCC[C@@H]1NC(=O)[C@@H]2C[C@H](C(=O)NCCCCCCN)[C@H](c3cccc(OCCO)c3)N2C1=O | 2.69 | 2.09 | 0.239 | 0.494 | 0.731 | 2.31 | 1.38 | -0.155 (inactive) | 2.1 | 1.05 |
| COCCOC(=O)N1C(=O)[C@@]2(c3cc(C#CCC(C(=O)OC)C(=O)OC)ccc31)[C@H](c1ccc(OCCO)cc1)N1[C@H](c3ccccc3)[C@H](c3ccccc3)OC(=O)[C@H]1[C@@H]2C(=O)N1CCc2cc(OC)c(OC)cc2C1 | 0.119 | 0.351 | -0.0985 | 0.953 | 1.21 | 1.54 | 1.25 | 0.913 (inactive) | 0.47 | -0.131 |
| COCCOC(=O)N1C(=O)[C@@]2(c3cc(C#CC4=CCCCC4)ccc31)[C@H](c1ccccc1OCCO)N1[C@H](c3ccccc3)[C@H](c3ccccc3)OC(=O)[C@H]1[C@@H]2C(=O)NC[C@H](O)c1ccccc1 | -0.223 | 0.123 | -0.0817 | 0.345 | 1.07 | 0.298 | 1.23 | 0.204 (inactive) | 0.635 | 0.115 |
| O=C1N(Cc2ccccc2)c2ccccc2C[C@]12N=C(c1ccc(OCCCO)cc1)O[C@@H]2c1ccccc1 | 0.0854 | 0.278 | -0.125 | 0.576 | 0.699 | 0.888 | 1.09 | -0.724 (inactive) | -0.0607 | -0.0994 |
| O=c1cccc(-c2ccc([N+](=O)[O-])cc2)o1 | -0.164 | -0.0642 | 0.0008 | 0.287 | 0.698 | -0.283 | 0.348 | -0.0029 (inactive) | -0.192 | -0.0263 |
| Cc1ccc(S[C@]2(C(=O)NCc3ccccc3)CC(=O)N(C3CCCCC3)[C@@H]2c2ccc(CO)cc2I)cc1 | 1.27 | -0.0582 | 0.11 | 0.339 | 0.553 | 1.17 | 1.19 | -2.84 (inactive) | 0.455 | -0.132 |
| O=C1N(CCS(=O)(=O)c2ccccc2)c2ccccc2[C@H]2OC(c3ccc(OCCCO)cc3)=N[C@@]12Cc1ccccc1 | 0.529 | 0.756 | 0.0918 | 0.102 | 0.918 | -0.0845 | 1.29 | -0.375 (inactive) | 0.772 | -0.0663 |

Source: PubChem BioAssay
